What all share (assay): yeast three-hybrid, YBZ-1, SC-Leu-His + 0.5 mM 3-AT, 4 days
What all share (details): tags: N-Gal4 AD-HA kept; label: inside an RPR1-promoter hybrid RNA with tandem MS2 sites; ssRNA

In assay [1] the target is PUM1 PUF domain R1-RAS (Homo sapiens, UniProt Q14671 828-1176, S863R;R864A;Q867S). The essentials:
(§1)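 Pumilio-1 PUF domain libraries, randomized at the three base-contacting residues of each repeat, were co-expressed with matching RNA elements from a centromeric plasmid in strain YBZ-1, which carries a LexA–MS2 coat fusion and a HIS3 reporter. Transformants grew for four days on SC-Leu (input) or on SC-Leu-His + 0.5 mM 3-AT (selection), and the repeat regions were PCR-amplified and Illumina-sequenced. The interaction score is the log change in variant frequency from input to selection. That logarithm is base 2, with a pseudocount of 1 where a variant was absent.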

In assay [2] the target is PUM1 PUF domain R1-KGR (Homo sapiens, UniProt Q14671 828-1176, S863K;R864G;Q867R). The method, boiled down: as §1
PUM1 PUF domain R1-KGR, sequence (Q14671 828-1176 S863K/R864G/Q867R): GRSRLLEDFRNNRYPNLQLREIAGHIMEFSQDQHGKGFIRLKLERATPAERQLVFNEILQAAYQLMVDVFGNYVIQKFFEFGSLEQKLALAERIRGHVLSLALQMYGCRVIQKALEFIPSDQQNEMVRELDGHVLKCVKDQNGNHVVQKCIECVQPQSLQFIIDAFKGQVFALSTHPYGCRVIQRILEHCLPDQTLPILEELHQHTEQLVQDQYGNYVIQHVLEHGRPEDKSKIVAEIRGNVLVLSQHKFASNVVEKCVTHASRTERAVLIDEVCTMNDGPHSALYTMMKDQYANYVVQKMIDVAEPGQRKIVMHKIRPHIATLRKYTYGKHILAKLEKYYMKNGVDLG
In assay [3] the target is PUM1 PUF domain R5-DFV (Homo sapiens, UniProt Q14671 828-1176, C1007D;R1008F;Q1011V). The essentials:
as §1

Assay [4] deals with T1, PUM1 PUF domain R6-CHC (Homo sapiens, UniProt Q14671 828-1176, N1043C;Y1044H;Q1047C).
T1 sequence: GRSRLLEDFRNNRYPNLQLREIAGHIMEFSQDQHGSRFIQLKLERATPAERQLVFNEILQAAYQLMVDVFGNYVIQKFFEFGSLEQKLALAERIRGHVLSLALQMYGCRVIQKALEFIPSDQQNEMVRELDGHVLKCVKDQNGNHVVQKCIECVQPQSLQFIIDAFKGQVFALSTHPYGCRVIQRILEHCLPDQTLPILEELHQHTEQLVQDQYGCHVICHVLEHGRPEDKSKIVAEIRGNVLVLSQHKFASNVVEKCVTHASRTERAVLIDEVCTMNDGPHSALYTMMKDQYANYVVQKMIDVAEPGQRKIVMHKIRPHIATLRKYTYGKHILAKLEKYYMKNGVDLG
The essentials: as §1

Assay [5] deals with PUM1 PUF domain R8-KWA (Homo sapiens, UniProt Q14671 828-1176, N1122K;Y1123W;Q1126A). The method, boiled down:
as §1

PUM1 PUF domain R1-RAS, sequence (Q14671 828-1176 S863R/R864A/Q867S): as the sequence (Q14671 828-1176 S863K/R864G/Q867R) above, with K36R, G37A, R40S counted along it
PUM1 PUF domain R5-DFV, sequence (Q14671 828-1176 C1007D/R1008F/Q1011V): as the sequence (Q14671 828-1176 S863K/R864G/Q867R) above, with K36S, G37R, R40Q, C180D, R181F, Q184V counted along it

For the sequence “GGCUAGAACUAGUGGAUCCCCCGGCGCCCGGCGGCUCGAGCCCGGGUAAGUGUAAAUGGUCUGCAUGCCGCCGGGCGCCAUGCCUGCAGGUCGACUCUAGAAAACAUG”, in assay [1], the binding signal is 1.5 log2 enrichment (interaction score).

As to “GGCUAGAACUAGUGGAUCCCCCGGCGCCCGGCGGCUCGAGCCCGGGUAAGUGUAAAUCGUCUGCAUGCCGCCGGGCGCCAUGCCUGCAGGUCGACUCUAGAAAACAUG”, the binding signal was 3.1 log2 enrichment (interaction score) in assay [1] and 3.57 log2 enrichment (interaction score) in assay [2].

Regarding “GGCUAGAACUAGUGGAUCCCCCGGCGCCCGGCGGCUCGAGCCCGGGUAAGUGUGAAUAGUCUGCAUGCCGCCGGGCGCCAUGCCUGCAGGUCGACUCUAGAAAACAUG”, the binding signal in assay [3] was 3.55 log2 enrichment (interaction score).

On to “GGCUAGAACUAGUGGAUCCCCCGGCGCCCGGCGGCUCGAGCCCGGGUAAGUGUAAAUUGUCUGCAUGCCGCCGGGCGCCAUGCCUGCAGGUCGACUCUAGAAAACAUG”, for which the binding signal is 2.89 log2 enrichment (interaction score) in assay [1] and 4.34 log2 enrichment (interaction score) in assay [2].

For “GGCUAGAACUAGUGGAUCCCCCGGCGCCCGGCGGCUCGAGCCCGGGUAAGUGUAAAUAGUCUGCAUGCCGCCGGGCGCCAUGCCUGCAGGUCGACUCUAGAAAACAUG”, the binding signal in assay [4] is 3.57 log2 enrichment (interaction score); in assay [5] it was 2.67 log2 enrichment (interaction score).

The values are drawn from article PMC8384837, “Expanding the binding specificity for RNA recognition by a PUF domain”.
